Results from PubChem BioAssay AID624441 (Broad Institute, 2012).
Unmarked numbers belong to inactive results.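 Rule for the calls: active = activation curve reaches 40% at a concentration no higher than the top valid dose tested; inactive = signal falling instead of rising, plus the rest.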

Assay: reactive oxygen species induction in U2OS, dose response, U2OS cells, fluorescence, dry powder (AID 624441)
Details: U2OS ROS induction, H2DCF-DA fluorescence, stronger effect = higher value; at 19.5 µM unless noted

| Structure (SMILES) | max activation |
| --- | --- |
| O=C(Nc1ccccc1)Nc1nc(SCc2ccccc2)ns1 | -12% [at 10 µM] |
| Nc1nc(SCc2ccc(Cl)cc2Cl)ns1 | 43.7% |
| O=C(Nc1nc(SCc2ccccc2)ns1)C1CCC1 | 11.4% |
| Cc1ccccc1CSc1nsc(N)n1 | 36.4% [at 5 µM] |
| Nc1nc(SCc2ccccc2)ns1 | 18.5% [at 0.3 µM] |
| Nc1nc(S(=O)(=O)Cc2ccccc2)ns1 | 20.7% [at 0.0195 µM] |
| Cc1ccccc1CSc1nnc(N)s1 | 9.38% |
| Nc1nc(SCc2ccccc2Cl)ns1 | 15.6% [at 0.0001 µM] |
| Cc1cccc(CSc2nsc(N)n2)c1 | 19.3% [at 1.2 µM] |
| Cc1ccccc1CSc1n[nH]c(N)n1 | 26% [at 0.0195 µM] |
| O=C(Nc1nc(SCc2ccccc2)ns1)C1CC=CCC1 (configuration not stated) | 33.9% [at 38 µM] |
| Nc1nc(SCc2ccc(F)cc2)ns1 | 27% |
